This is a sample that favours compounds with a hit; in the whole collection about 1.3% have one here.
PKA-R1A act – PKA-R1A complex activation; activation, % at 11.4 µM; PKA-R1A dissociation, Cy5-IP20 fluorescence polarization; scaled: DMSO 0%, 113 µM cGMP 100%; AID 504707; 0.083% of 340,000 active;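 active = percent activation above the mean of all tested compounds plus 3 SD, cut at about 19% in these data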;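 also: higher means more PKAc released from R1A so a rise in polarization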
E coli Lon inh – inhibits E. coli Lon protease | P0A9M0 | purified E. coli Lon protease, fluorescence polarization | inhibition, % at 7.94 µM | 0.42% of 360,000 active | AID 602123; in the data active = inhibition above about 13%, passing the limit was not always enough;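 also: 0% = enzyme with probe and DMSO and 100% = no enzyme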
Target sequence (P0A9M0 whole entry, looked up): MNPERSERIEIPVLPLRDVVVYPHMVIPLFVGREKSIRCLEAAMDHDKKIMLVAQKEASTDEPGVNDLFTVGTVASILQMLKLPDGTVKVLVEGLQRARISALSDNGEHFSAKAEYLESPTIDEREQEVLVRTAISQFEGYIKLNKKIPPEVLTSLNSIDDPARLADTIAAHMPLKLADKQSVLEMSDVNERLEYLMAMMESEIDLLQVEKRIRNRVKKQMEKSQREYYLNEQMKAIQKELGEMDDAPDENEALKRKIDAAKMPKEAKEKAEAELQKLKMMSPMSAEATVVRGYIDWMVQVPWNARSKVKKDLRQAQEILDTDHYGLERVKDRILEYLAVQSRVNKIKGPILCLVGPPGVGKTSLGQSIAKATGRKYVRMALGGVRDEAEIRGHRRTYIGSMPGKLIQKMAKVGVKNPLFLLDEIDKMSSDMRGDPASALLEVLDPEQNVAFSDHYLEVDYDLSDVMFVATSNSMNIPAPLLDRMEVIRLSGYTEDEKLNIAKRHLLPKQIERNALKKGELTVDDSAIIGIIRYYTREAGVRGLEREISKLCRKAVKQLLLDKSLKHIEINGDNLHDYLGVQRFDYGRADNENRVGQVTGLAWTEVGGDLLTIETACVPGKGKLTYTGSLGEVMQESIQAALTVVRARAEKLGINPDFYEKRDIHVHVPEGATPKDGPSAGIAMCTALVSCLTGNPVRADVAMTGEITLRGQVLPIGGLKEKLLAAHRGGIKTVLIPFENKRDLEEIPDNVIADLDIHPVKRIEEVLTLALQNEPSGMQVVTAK
PKA-R2B act – activates the human PKA-R2B holoenzyme complex; P22694+P31323; PKA-R2B holoenzyme dissociation, Cy5-IP20 fluorescence polarization; R2B truncated from residue 108, S112A mutant; 0% DMSO only, 100% 113 µM cGMP; activation, % at 11.4 µM; 0.079% of 340,000 active; AID 504700;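 active = activation above a cutoff set at the mean over all compounds plus 3 SD, cut at about 18% in these data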;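 also: higher means more holoenzyme dissociation and a rise in polarization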
IDE inh – inhibitors of human insulin-degrading enzyme in cells; P14735; HEK cells, FAbetaB cleavage, fluorescence polarization; inhibition, % at 5.59 µM; 0.41% of 320,000 active; AID 434962;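 active = percent inhibition above the average of all tested compounds plus 3 SD, set per screening campaign, cut at about 16% in these data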;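 also: IDE supplied by intact live HEK cells; FP after avidin binding of uncleaved biotin substrate so inhibition keeps polarization high; 0% = DMSO wells and 100% = 60 µM reference IDE inhibitor Ii1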
IDE cell activ – IDE (human) activation, cell-based; 0.073% of 340,000 active; activation, % at 5.96 µM; HEK cells, FAbeta-B cleavage, fluorescence polarization; 0% vehicle, 100% cell-free pure enzyme wells; AID 493087; P14735;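 active = activation above the mean of all tested compounds plus 3 SD, set per screening campaign, cut at about 17% in these data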
Rin1-Abl PPI inh – inhibitors of human Rin1-Abl protein interaction; P00519+Q13671; TR-FRET Rin1/Abl binding, biochemical; inhibition, % at 7.35 µM; 0.4% of 360,000 active; AID 588664; in the data active = inhibition above about 5%, passing the limit was not always enough
Rin1 Abl conf – confirmation of inhibitors of human Rin1-Abl interaction; shares compounds with Rin1-Abl PPI inh; TR-FRET Rin1-Abl binding, purified proteins; inhibition, % at 7.35 µM; 49% of 1,300 active
GFP quencher – counter-screen for Rin1-Abl inhibitors: GFP fluorescence quenchers; shares compounds with Rin1-Abl PPI inh; inhibitors/quenchers counterscreen; inhibition, % at 6.75 µM; 8.5% of 1,300 active; AID 602125;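 also: ABL1-eGFP fusion protein alone without its partner RIN1-SBP; 0% = protein with vehicle and 100% = wells lacking protein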
GFP quench DR – counter-screen for Rin1-Abl inhibitors: GFP quenchers, dose response. shares compounds with Rin1-Abl PPI inh. GFP fluorescence interference/quenching counterscreen. IC50, µM. 230 tested, under 10 active. AID 602182; call rule not given here;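 also: ABL1-eGFP fusion protein alone without its RIN1 binding partner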
An asterisk follows results filed as active; · = no result given. Rule as the data show it, unless noted: active = inhibition above about 6.5%; inactive = the rest.

SMILES	PKA-R1A act	E coli Lon inh	PKA-R2B act	IDE inh	IDE cell activ	Rin1-Abl PPI inh	Rin1 Abl conf	GFP quencher	others
O=C(/C=C/c1cccc([N+](=O)[O-])c1)NCCN1C(=O)S/C(=C\c2ccc(F)cc2)C1=O	-9	-13	2	0	3	0	·	·
CC(=O)OCCn1c(C)[n+](CCOC(C)=O)c2cc(Cl)c(Cl)cc21	2	-2	-6	0	-2	-1	·	·
Cc1cc(CNC(=O)c2cc(-c3ccccc3)nc3ccccc23)nn1C	2	-2	-2	1	2	-1	·	·
NC(=O)[C@@H]1CCCN1C(=O)c1cc(COc2ccc3c(c2)CCCC3)on1	-10	-2	4	·	1	6.1*	0	1
O=c1[nH]cnc2c1C(c1ccccc1)c1c(nc[nH]c1=O)O2	7	-4	-5	·	0	23*	44*	0	GFP quench DR=>68
CN(CC(=O)Nc1ccccn1)S(=O)(=O)c1ccc(Cl)cc1	-3	4	-9	7	0	36*	-3	-2
Cc1cc(NC(=O)/C=C/c2ccccc2)c(C(C)C)cc1O	1	-7	14	5	3	0	·	·
CCOC(=O)c1ccc(S(=O)(=O)NCCN(CC)CC)cc1	-2	-11	-11	-1	3	2	·	·
Cc1nc(CN2CCCCC2)cc(=O)[nH]1	-2	-3	-10	-1	7	9.8*	1	-3
FC(F)(F)c1ccc(C2[C@H]3CN(Cc4cccnc4)[C@H](c4ccccc4)C34CC2(c2cccnc2)C4)cc1 (stereo partly specified)	-7	-2	-17	4	5	5	·	·
CCOC(=O)CC(NC(=O)c1cc2cc(Br)ccc2oc1=O)c1cccc([N+](=O)[O-])c1 (stereo unspecified)	3	-8	-3	5	-2	-3	·	·
CCc1cc2c(=O)[nH]c(Cc3ccc(Cl)cc3)nc2s1	-9	-3	0	-3	0	-11	·	·
Cc1ccc(CN2CCC(C(=O)Nc3ccc(Oc4cccnc4)cc3)CC2)cc1	13	1	-5	·	-5	3	·	·
OCCNc1ncnc2c1ncn2[C@H]1CN(Cc2ccc(-c3ccccc3)cc2)C[C@@H](CO)O1	·	-6	·	·	·	24*	28*	0	GFP quench DR=>68
Cc1cc(NC(=O)NCc2ccccc2)c(=O)n(Cc2ccc(F)cc2)c1	-2	-4	-7	1	0	1	·	·
Cc1cc(N2CCOCC2)nc(SCC(=O)c2ccc(Cl)cc2)n1	-4	3	5	10	-12	15*	15*	-1
COc1ccc(C2=NOC(C)(c3nnc(-c4ccncc4)o3)C2)cc1 (stereo unspecified)	-3	-2	-8	1	-2	12*	3	1
O=C(COc1ccc(F)cc1)NCC1(N2CCOCC2)CCCCC1	-3	-5	13	-2	-1	11*	0	0
O=C(NCCS(=O)(=O)N1CCN(c2ccccc2)CC1)C12CC3CC(CC(C3)C1)C2	-15	2	-9	·	·	-1	·	·
CC(C)(C)c1ccc(NC(=O)c2c(F)cccc2Cl)cc1	-3	0	-2	13	1	0	·	·
Cc1ccc(S(=O)(=O)N2CCN(C(=O)Cn3cnc4c3c(=O)n(C)c(=O)n4C)CC2)cc1C	3	-11	-1	-3	4	17*	19*	-1	GFP quench DR=>68
CCOC(=O)c1ccc(NC(=O)COc2ccccc2CNCCO)cc1	2	0	6	-3	2	13*	23*	-1	GFP quench DR=>68
CN(C)CCNc1ncnc2c1sc1nc(N3CCOCC3)c3c(c12)CC(C)(C)SC3	4	7	-4	6	-8	27*	26*	2	GFP quench DR=>68
CCN(CC)CCCNC(=O)C1c2ccccc2Oc2ccccc21	-8	-20	3	-5	5	5.0*	1	-1
CCOC(=O)C1=CCN(S(=O)(=O)c2ccc(C)cc2)C1c1cccc2ccccc12 (stereo unspecified)	·	-11	·	·	·	6	·	·
SMILES	PKA-R1A act	E coli Lon inh	PKA-R2B act	IDE inh	IDE cell activ	Rin1-Abl PPI inh	Rin1 Abl conf	GFP quencher	others
Cc1ccc(N(C(C)C(=O)O)S(=O)(=O)c2c(C)[nH]c(=O)[nH]c2=O)cc1 (stereo unspecified)	7	0	3	5	5	3	·	·
O=[N+]([O-])c1cc(C(F)(F)F)c(Cl)cc1N1CCN(CCO)CC1	6	-8	-14	6	6	-2	·	·
CC(C)c1nc2oc3c(=O)[nH]cnc3c2c2c1CCC2	-12	-8	-11	5	5	7.8*	13*	-1
N#CC1=C(N)C(C#N)(C#N)C(c2ccncc2)C2CN(C(=O)OCc3ccccc3)CC=C12 (stereo unspecified)	5	-6	-7	10	-16	-1	·	·
O=C(OCc1c(Cl)cccc1Cl)c1cccnc1	-12	-14	7	1	3	-2	·	·
O=S(=O)(Nc1ccc(O)c2ncccc12)c1ccccc1F	·	6	·	·	·	13*	3	5
CN(C)/C(=N\O)c1c(Cl)cccc1Cl	-14	-3	-5	0	6	-3	·	·
COC(=O)c1ccc(COC(=O)c2ccc(-n3cnnn3)cc2)o1	-5	-7	3	-11	5	23*	20*	-1	GFP quench DR=>67
N#CCCN(C(=O)COC(=O)c1ccc2c(=O)n3c(nc2c1)CCC3)c1ccccc1	-5	-3	4	2	0	12*	0	-1
COCCN(C(=O)COC(=O)c1cc2c(s1)CCC2)c1c(N)n(Cc2ccccc2)c(=O)[nH]c1=O	-5	-11	-7	0	5	3	·	·
COCCCNC(=O)C1c2ccccc2Oc2ccccc21	-7	2	-8	-1	5	-1	·	·
